# Assay results: PubChem BioAssay (NCI)
# This is part of a sample that, as a whole, favours compounds with a hit. Of some 83,000 tested, about 20% had one in any assay.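 A percent growth of 40 corresponds to 60% growth inhibition; 0 means no net growth; -100 means all cells died. Active threshold: below 10.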 A number with no mark means an inactive call. Active and inactive are the calls of the source.
# What was measured:
# Test in all cases: NCI-60 one-dose screen, 48 h (100 = growth as untreated, 0 = no growth, -100 = all killed)
# Conditions in all cases: 10 µM unless noted
# [1] = tested on: NCI-H23 lung
# [2] = tested on: NCI-H226 lung
# [3] = tested on: NCI-H322M lung
# [4] = tested on: HOP-62 NSCLC
# [5] = tested on: NCI-H460 lung
# [6] = tested on: HOP-92 NSCLC
# [7] = tested on: NCI-H522 lung
# [8] = tested on: A549/ATCC NSCLC
# [9] = tested on: 786-0 renal
# [10] = tested on: COLO 205 colon
# [11] = tested on: K-562 leukemia
# [12] = tested on: MALME-3M melanoma
# [13] = tested on: MDA-MB-231 breast
# [14] = tested on: RXF 393 renal
# [15] = tested on: SF-295 CNS
# [16] = tested on: SF-539 CNS
# [17] = tested on: UACC-257 melanoma
# [18] = tested on: M14 melanoma
# [19] = tested on: SF-268 CNS
# [20] = tested on: DU-145 prostate
SMILES,growth [1],growth [2],growth [3],growth [4],growth [5],growth [6],growth [7],growth [8],growth [9],growth [10],growth [11],growth [12],growth [13],growth [14],growth [15],growth [16],growth [17],growth [18],growth [19],growth [20]
COc1cc2c(cc1I)-c1c(cc(OC)c(OC)c1OC)CC[C@@H]2NC(C)=O,4.9% (active),33.6%,61.6%,14.7%,1.44% (active),43.7%,-22.3% (active),28.3%,16.4%,-52.8% (active),9.91% (active),72.4%,-6.61% (active),29.8%,-1.65% (active),-30.6% (active),56.7%,-12.9% (active),,
O=C1C=CC(=O)N1CO,124%,113%,117%,115%,123%,120%,103%,109%,113%,149%,-29.9% (active),130%,109%,168%,131%,111%,109%,109%,111%,
COc1ccc(Br)c2ccccc12,109%,106%,117%,103%,114%,93.9%,97.9%,104%,115%,120%,94.3%,121%,123%,109%,110%,109%,100%,101%,108%,
CC(=O)c1cccc(Nc2ncnc3ccc(NC(=O)c4ccco4)cc23)c1,88.7%,87.6%,102%,113%,96.1%,71.7%,83.3%,90.4%,89.5%,98.5%,86.9%,97.8%,88.4%,80.6%,91.9%,103%,94.7%,87.4%,,
CCCCCCCCCCCC1=NC(C)(C)CN1C(C)(C)CO,59.5%,94.8%,92.6%,60.4%,28.2%,28.7%,47.5%,68.8%,71.6%,-81.4% (active),57.6%,62.7%,57.7%,56.3%,90.3%,57.9%,-23.4% (active),-84.4% (active),69.1%,
Cc1cc(C)c2c(NC(=O)Nc3ccc(Cl)c(Cl)c3)n[nH]c2n1,101%,108%,91.3%,105%,106%,117%,92.6%,101%,,106%,91%,90.4%,104%,105%,93.4%,112%,110%,109%,103%,105%
C=C1NC(=O)C(C(C)CC)NC(=O)C2CSCC(NC(=O)CCC(=O)O)C(=O)NC(Cc3ccccc3)C(=O)NC(C)C(=O)NC(CC(C)CC)C(=O)NC(C(=O)NC(Cc3ccccc3)C(=O)N3CCCC3C(=O)N2)C(C)OC(=O)C(CO)NC(=O)C(C(O)COC)N(C)C(=O)C(C(C)C)NC(=O)C(CC(C)CC)NC1=O (stereo not given),38.6% [6 µM],56.8% [6 µM],39.8% [6 µM],17.3% [6 µM],-4.11% [6 µM] (active),42% [6 µM],-19.3% [6 µM] (active),10.9% [6 µM],,-44.7% [6 µM] (active),9.39% [6 µM] (active),55.3% [6 µM],35.1% [6 µM],21.6% [6 µM],14.9% [6 µM],-6.71% [6 µM] (active),30.1% [6 µM],5.52% [6 µM] (active),25.5% [6 µM],9.63% [6 µM] (active)
COc1ccc(C(=O)C(CN(C)C)c2ccccc2)cc1 (stereo not given),13.2%,71.5%,96%,83.6%,47.7%,-4.35% (active),-73.9% (active),72.6%,-36.2% (active),22.8%,12.6%,45%,33.4%,18.6%,54.3%,14.2%,2.45% (active),-63% (active),,
C=CCN(CCOC(=O)c1ccc([N+](=O)[O-])cc1)CCOC(=O)c1ccc([N+](=O)[O-])cc1,106%,94.9%,91.1%,91.9%,115%,87.1%,95.3%,102%,103%,112%,92.3%,98.8%,96.2%,138%,107%,110%,97.8%,105%,98%,
Cc1[nH]n(C(=O)c2ccncc2)c(=O)c1N=Nc1ccc(O)c(C(=O)O)c1,106%,86.3%,91.3%,-3.17% (active),114%,62.7%,104%,21.9%,,113%,91.1%,94.2%,94%,,,100%,-14.1% (active),114%,106%,132%
O=[N+]([O-])c1ccccc1CN1CCCCC1,92.8%,112%,106%,107%,116%,89.7%,110%,106%,111%,111%,136%,121%,105%,104%,112%,104%,110%,114%,112%,
CCCCC(CCc1ccccn1)C(=O)c1ccccc1 (stereo not given),98.8%,118%,103%,106%,112%,94.9%,131%,111%,110%,112%,116%,119%,104%,109%,104%,107%,123%,108%,122%,
CC(C)(C)NC(=O)C(OC(=O)C1CCc2cc(F)ccc2O1)c1ccccc1Cl (stereo not given),93.5%,95.6%,95.6%,94.4%,104%,89%,82.4%,98.6%,100%,130%,103%,94.4%,92.4%,96.3%,95.4%,108%,106%,94.9%,,
COc1ccc(CCN2COc3c([C@@H](C)CCC=C(C)C)ccc(C)c3C2)cc1OC,39.1%,82.3%,88.2%,73.4%,34.5%,-1.29% (active),64.7%,74.3%,52.4%,-92.9% (active),13.1%,48%,57%,63.9%,43.1%,80.5%,48.1%,11.5%,,
Clc1ccccc1Nc1nnc(-c2ccncc2)s1,102%,101%,93.7%,118%,99.7%,93.9%,98.6%,95%,80.2%,114%,101%,109%,108%,107%,88.7%,108%,108%,104%,105%,
O=C(O)c1cn(-c2ccccc2)nc1-c1ccc(O)cc1,93.9%,107%,100%,92.7%,94.7%,85.5%,78.6%,92.4%,97.4%,109%,100%,105%,95.7%,108%,92.8%,101%,85.1%,91.8%,,
CC(C)=CCC[C@H](C)c1ccc(C)c2c1OCN(CCO)C2,81.7%,91.2%,104%,80.4%,96%,4.21% (active),78.1%,82.4%,61%,119%,77.7%,89.5%,88.8%,52.4%,98.6%,88.2%,92.3%,90.9%,,

SMILES,growth [1],growth [2],growth [3],growth [4],growth [5],growth [6],growth [7],growth [8],growth [9],growth [10],growth [11],growth [12],growth [13],growth [14],growth [15],growth [16],growth [17],growth [18],growth [19],growth [20]
COc1cc2c(cc1OCCCOc1cc3c(cc1OC)C(=O)N1CCC[C@H]1C=N3)C=CC(C)(C)O2,107%,82.7%,133%,101%,108%,66.3%,83.7%,99.3%,102%,103%,71.2%,152%,88.6%,94.8%,123%,126%,83.9%,111%,91.2%,
Cc1ccccc1N1C(c2ccccc2)=NNC12C=CC(=O)c1c(O)cccc12 (stereo not given),31.4%,87.8%,99.1%,31.1%,89.6%,137%,54.6%,68.1%,,95.7%,63.3%,75.1%,73.5%,115%,54.5%,76.2%,45.3%,75.5%,76.7%,94.9%
Oc1[nH]c2ccc(Cl)cc2c1/C=c1/ccc2c(c1)N=C(c1ccc(F)cc1)N=2,74.5%,89.9%,84.1%,74.5%,74.2%,34.2%,,71.4%,76%,97.6%,16.4%,-3.95% (active),63.1%,63.4%,,92.2%,70.1%,30.4%,77.2%,86.3%
COc1ccc(/C(=C\c2ccc3c(c2)OCO3)C(=O)Nc2nc3ccc(F)cc3s2)cc1OC,93.2%,87.1%,87.3%,92.8%,105%,93.6%,,99.7%,92.1%,106%,101%,,109%,111%,,96.3%,112%,94.3%,98.5%,98.2%
O=c1c2sc3ncc(Cl)cc3c2nnn1-c1cccc(Cl)c1,83.8%,33.4%,56.8%,47.7%,22%,63.8%,,42.5%,72.5%,89.4%,68.1%,75.3%,110%,96.2%,,82.1%,112%,85.1%,66.1%,65.3%
O=C1/C(=C\c2cccn2Cc2ccc(Cl)cc2)c2ccccc2N1c1c(Cl)cccc1Cl,86.3%,59.3%,68.6%,98.6%,94%,74.8%,,67.2%,81.7%,93.6%,75.6%,79.5%,68.1%,78.3%,87.7%,88.8%,93.1%,101%,88.1%,105%
C/C(=N\NC(=S)Nc1ccccc1)c1ccccn1,59.8%,21.3%,20.9%,41.4%,17.3%,37.1%,,45.7%,32.6%,25.6%,23.6%,31.3%,30.8%,12.2%,,19.6%,17.6%,24.1%,43.3%,57.5%
COc1cccc(Cn2c(-c3nonc3NC(C)=O)nc3ccccc32)c1,39.8%,60.9%,33.7%,38.9%,20.7%,29.6%,,41.4%,45.8%,23.8%,13.9%,42.3%,46.1%,-17% (active),15%,36.7%,52.7%,14.1%,59.5%,13.8%
O=C(/C=C/c1ccccc1)n1c(-c2ccccc2)nc2ccccc21,101%,101%,108%,105%,103%,91.6%,,101%,100%,109%,103%,112%,117%,102%,,95.3%,92.4%,104%,110%,113%
CCCCCCCCNC(C)C(O)c1ccc(SC(C)C)cc1 (stereo not given),74.2%,96%,87.9%,85%,-37.7% (active),-28.1% (active),,98.8%,-14.9% (active),4.17% (active),-59.8% (active),-78% (active),89.7%,37.5%,,26.8%,56%,-17.4% (active),34.9%,-25.5% (active)
O=C(O)c1ccccc1N=Cc1ccccc1,98%,132%,120%,100%,106%,90.2%,,102%,104%,105%,99.2%,,109%,132%,,101%,113%,109%,109%,108%
CCOC(=O)c1ccc(NCCC(=O)O)cc1,107%,100%,104%,95.9%,116%,89.4%,,103%,96.2%,121%,90.4%,110%,122%,111%,,112%,104%,104%,119%,126%
CCCCCCCCCCCCCCCCS(=O)(=O)Nc1cc(C(=O)NN)cc(C(=O)NN)c1,99.1%,73.1%,56.9%,76.1%,95.6%,92.2%,,91.8%,96.2%,83.2%,33.9%,85.4%,58.2%,94.3%,,63.7%,107%,,43.4%,81%
CNC(=O)c1cc(Oc2ccc(NC(=O)c3nc(S(C)(=O)=O)n(C)c3-c3ccc(F)cc3)cc2)ccn1,79.1%,87.4%,62.5%,91.3%,59.4%,77.3%,,82.5%,75.4%,59.4%,61%,77.5%,83%,58.4%,70.2%,85.6%,96.4%,50.4%,70.4%,56.9%
COc1ccc(-c2nsc3c2NC(=O)CC3c2ccc3c(c2)OCO3)cc1 (stereo not given),35.1%,68.4%,43.9%,31.2%,19.1%,2.96% (active),,26.6%,57.5%,-14.4% (active),0.385% (active),-1.91% (active),36%,11.3%,,-9% (active),60.2%,18.2%,42.8%,14.8%
CCN(CC)CCCC(C)Nc1cnc(C(=O)Nc2ccc(Cl)c3cccnc23)cn1 (stereo not given),80.4%,39.1%,35.3%,43%,3.47% (active),38.8%,,23.4%,-44.2% (active),-66.7% (active),-45.8% (active),-71.8% (active),-29.7% (active),18.7%,63%,-73.6% (active),-33% (active),-73.1% (active),35.8%,53.1%
